# Test results taken from PubChem BioAssay (NCATS).
# Values without a mark were called inactive. Inconclusive results are not listed. Active and inactive are the calls of the source. Unless noted, calls come from the whole dose curve; as a rule, active = well fitted curve in the direction sought with a large enough effect; inconclusive = small, poorly fitted or top-dose-only effect, or another doubt; inactive = no such curve, though single readings can be large; an effect the other way counts as inactive or inconclusive.
# Tests used:
# [1] = Drug repurposing screens with cells derived from glioblastoma tumor samples (AID 1345199); conditions: GBM patient neurospheres viability, ATP luminescence, 48 h; note: nearly all actives have a fitted effect of over 40% in size; note: potency is the fitted concentration of half-maximal effect; for activity, negative = cell killing: % is set by controls: 0 for no effect and ±100 for the full control effect
# How it was run: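 Primary testing used CD133+ neurospheres from four GBM patients, seven concentrations, 48 h exposure and ATP-based viability; confirmation added three slower-growing patient lines.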
# [2] = qHTS assay to identify inhibitors of the type 1 interferon - major histocompatibility complex class I in skeletal muscle: Counter screen cell viability and HiBit confirmation (AID 1347412); conditions: iHSKM muscle cells + IFN-b, HiBiT or CellTiter-Glo, 24 h; Potency: HiBiT; Viability, at 45.9 µM (top of the series); note: % is set by controls: 0 for no effect and ±100 for the full control effect; nearly all actives have a fitted effect of over 60% in size
# How it was run: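 Luminescence read-out: Nano-Glo HiBiT lytic signal from C-terminally HiBiT-tagged HLA-B in CRISPR-edited human myoblasts, plus CellTiter Glo ATP as viability counter screen. IFN-beta 4.0 ng/ml; 24 hrs treatment at 37 C, 5% CO2.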
# [3] = qHTS assay for small molecule activators of the human pregnane X receptor (PXR) signaling pathway (AID 720659; call rule not given here; note: 0% is about no effect); conditions: DPX-2 HepG2 CYP3A4-luciferase, 24 h; series mostly up to 92.3 µM
structure (smiles),measurement,setting,value
O=C(Oc1ccccc1)c1cccc(C(=O)Oc2ccccc2)c1,"activity, negative = cell killing","[1]; at 91.6 µM (top of the series), tumour line A",-20.2%
same,"activity, negative = cell killing","[1]; at 91.6 µM (top of the series), tumour line B",-23.3%
same,"activity, negative = cell killing","[1]; at 91.6 µM (top of the series), tumour line D",-9.21%
same,"activity, negative = cell killing","[1]; at 99.2 µM (top of the series), tumour line C",1.54%
CC(C)OC(=O)c1cc2c(OCC(O)CNC(C)(C)C)cccc2[nH]1 (stereo not drawn),Potency,[1]; tumour line D,22.4 µM (active)
CCN(CC)CCOc1ccc(/C(=C(\Cl)c2ccccc2)c2ccccc2)cc1,Potency,[2],inactive
O=C(Nc1ccc(Cl)cc1)Nc1ccc(Cl)c(Cl)c1,outcome,[3],inactive
OCc1c[nH]c2ccccc12,outcome,[3],inactive
